This is an account of results in PubChem BioAssay.

Assay [1] can be described thus: anti-His antibody binders, primary screen, artefact control for SMM control protein annotation, biochemical, small-molecule microarray, 635 nm fluorescence (AID 1128).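 Further: score merges feature fluorescence with signal-to-noise for each printed compound spot.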 The note with it: anti-His Alexa647 antibody binding, higher = more signal.
For assay [2], the system named is Human papillomavirus type 1a E7 protein (residues 1-88). Nature of the assay: HPV1a E7 small-molecule binders, primary screen, biochemical, small-molecule microarray, residues 1-88, 635 nm (AID 1129). Particulars: small-molecule microarray binding, fluorescence 635 nm; higher = more signal.
The target in assay [3] is Focal adhesion kinase 1 (Homo sapiens) (UniProt Q05397). Nature of the assay: small-molecule microarray binders of FAK, primary screen, biochemical, 635/667 nm fluorescence, BSA, DTT (AID 1130).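 Further: composite of spot emission at 667 nm and signal to noise over triplicate slides.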 Particulars: PTK2 binding, 635 nm fluorescence, higher = more signal.
Assay [4] deals with Fibrinogen (Alexa647-labelled). The assay is described as follows: fibrinogen binders on compound microarrays, profiling panel, artefact control for SMM control-protein annotation, biochemical, small-molecule microarray, 635/667 nm fluorescence (AID 1131).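 Further: z-score merges 667 nm fluorescence with per-spot signal-to-noise over triplicate slides.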 Particulars: fibrinogen-A647 binding fluorescence, higher = more signal.
The target in assay [5] is Follistatin (Homo sapiens) (UniProt P19883). The assay is described as follows: follistatin binders on small-molecule microarrays, primary screen, biochemical, small-molecule microarray, 635/667 nm fluorescence (AID 1132). The note with it: FST binding, 635 nm fluorescence, higher = more signal.
The target of assay [6] is Fibroblast growth factor 2 (Homo sapiens) (UniProt P09038). Nature of the assay: FGF2 binders on small-molecule microarrays, primary screen, biochemical, small-molecule microarray, 635/667 nm fluorescence (AID 1133). The note with it: small-molecule microarray binding, FGF2, fluorescence 635/667; higher = more signal.
Assay [7] can be described thus: mitochondrial membrane potential change in A549 cells, profiling panel, cell-based, JC-1 fluorescence, basal, 24 h, 100 nL (AID 1138).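 Further: A549 lung adenocarcinoma cells under basal conditions with no added stimulus; test concentration not given here.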 The note with it: higher = more signal.
The subject of a further assay is Lefty1. The assay is described as follows: Lefty1 binders on small-molecule microarrays, primary screen, biochemical, small-molecule microarray, 635/667 nm fluorescence (AID 1139). Particulars: small-molecule microarray binding, fluorescence 635/667; higher = more signal.
The test system of assay [8] is wheat germ agglutinin (Triticum aestivum), Alexa647-labelled. Nature of the assay: wheat germ agglutinin binders on compound microarrays, profiling panel, artefact control for SMM control-protein annotation, biochemical, small-molecule microarray, 635/667 nm fluorescence (AID 1140).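 Further: score merges 667 nm feature emission with signal to noise over triplicate slides.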 Particulars: WGA-A647 binding, 635 nm fluorescence, higher = more signal.
The target of assay [9] is Luciferin 4-monooxygenase (Photinus pyralis) (UniProt P08659). The assay is described as follows: firefly luciferase enzyme inhibitors, primary screen, biochemical, luminescence, purified enzyme, 2006 set (AID 1141).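 Further: cell-free assay with purified firefly luciferase at 100 ng per well in PBS; test concentration not given here.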 The note with it: SteadyGlo luminescence, 30 min, higher = more signal, called active from +8 up or from −8 down.
Assay [10] deals with Wnt5a (protein binding on small-molecule microarray). Nature of the assay: Wnt5a binders on small-molecule microarray, primary screen, biophysical, 635/667 nm fluorescence (AID 1142).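 Further: fluorescence read at 667 nm with signal to noise per printed feature.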 Particulars: 635 nm fluorescence, higher = more signal.
Assay [11] is described as follows: cell viability in Huh7 cells, primary screen, cytotoxicity control for HCV replication inhibitor project, CellTiter-Glo luminescence, basal, 48 h (AID 1143).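 Further: Huh7 hepatoma cells carrying a hepatitis C replication reporter with no stimulus; test concentration not given here.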 The note with it: Huh7 HCV replicon, higher = more signal, called active from +8 up or from −8 down. For orientation: Cellular ATP, detected with luciferase, serves as a proxy for viable cell number.
Assay [12] in a line: P. aeruginosa biofilm formation inhibitors, primary screen, PAO1 strain, BacTiter-Glo luminescence, LB-PBS (AID 1144). Particulars: 12 h, higher = more signal.
Assay [13] in a line: CREB reporter modulators without forskolin, primary screen, cell-based, PC12, CRE-LacZ reporter, unstimulated (AID 1145). The note with it: no forskolin, luminescence, 4.5 h, higher = more signal, called active from +8 up or from −8 down.
The nature of assay [14]: CREB reporter modulators under forskolin, primary screen, cell-based, PC12, CRE-LacZ reporter, forskolin-stimulated (AID 1146).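 Further: PC12 cells with 6xCRE LacZ reporter stimulated by forskolin 10 µM; beta-galactosidase reporter signal reflecting CREB driven transcription.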 Particulars: luminescence, 4.5 h, higher = more signal, called active from +8 up or from −8 down.
For assay [15], the target named is Streptavidin (Streptomyces avidinii) (UniProt P22629). The assay is described as follows: streptavidin binders on small-molecule microarray, primary screen, artefact control for SMM compound annotation, biophysical, 635/667 nm fluorescence (AID 1147).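 Further: signal reflects streptavidin binding to arrayed compounds as a control protein.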 The note with it: streptavidin binding, higher = more signal.
Assay [16] is described as follows: small-molecule binders of probe aInhba, primary screen, biochemical, small-molecule microarray, 635/667 nm fluorescence (AID 1148).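 Further: score merges 667nm spot fluorescence with signal-to-noise for antibody binding to printed compounds.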 The note with it: higher = more signal.
In assay [17] the target is Torsin-1A (Homo sapiens) (UniProt O14656). The assay is described as follows: torsin A binders from cell lysate, primary screen, small-molecule microarray, wild-type, 635/667 nm (AID 1149). The note with it: COS7 hTOR1A-WT lysate, 635 nm fluorescence, higher = more signal.
The target is the same in assay [18]. Nature of the assay: small-molecule binders of mutant TOR1A in lysate, primary screen, cell lysate, small-molecule microarray, COS7 lysate, 635/667 nm fluorescence (AID 1150).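 Further: score pools 667 nm emission and signal to noise measuring lysate protein binding.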 Particulars: COS7 hTOR1A mutant lysate, 635 nm fluorescence, higher = more signal.
The subject of assay [19] is Sonic hedgehog protein (Shh). Nature of the assay: small-molecule binders of Shh protein, primary screen, biochemical, small-molecule microarray, 635/667 nm fluorescence (AID 1151).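 Further: Shh protein binding to compounds spotted on small-molecule microarray slides; score combines spot fluorescence intensity with signal-to-noise across triplicate slides.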 Particulars: small-molecule microarray binding, 635 nm fluorescence; higher = more signal.

Structures are written as SMILES. The source made the active and inactive calls. Unless noted, how the calls were made is not given here.

Sequence of Streptavidin (Streptomyces avidinii) (P22629 whole entry, looked up): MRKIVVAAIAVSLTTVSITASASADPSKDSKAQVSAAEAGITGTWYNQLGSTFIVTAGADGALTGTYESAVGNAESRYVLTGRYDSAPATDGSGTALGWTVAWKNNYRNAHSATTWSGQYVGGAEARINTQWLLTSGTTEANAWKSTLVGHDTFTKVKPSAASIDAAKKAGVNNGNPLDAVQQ
Sequence of Torsin-1A (Homo sapiens) (O14656 whole entry, looked up): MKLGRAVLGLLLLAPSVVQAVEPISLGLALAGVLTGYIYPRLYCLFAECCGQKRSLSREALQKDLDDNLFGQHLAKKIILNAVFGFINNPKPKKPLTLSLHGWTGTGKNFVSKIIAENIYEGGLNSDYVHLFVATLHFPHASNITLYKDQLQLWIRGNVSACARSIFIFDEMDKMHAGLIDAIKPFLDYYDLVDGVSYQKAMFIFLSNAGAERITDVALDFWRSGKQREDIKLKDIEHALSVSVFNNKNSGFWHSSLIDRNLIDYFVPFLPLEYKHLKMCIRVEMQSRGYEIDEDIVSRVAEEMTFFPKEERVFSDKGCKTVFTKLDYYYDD
Sequence of Follistatin (Homo sapiens) (P19883 whole entry, looked up): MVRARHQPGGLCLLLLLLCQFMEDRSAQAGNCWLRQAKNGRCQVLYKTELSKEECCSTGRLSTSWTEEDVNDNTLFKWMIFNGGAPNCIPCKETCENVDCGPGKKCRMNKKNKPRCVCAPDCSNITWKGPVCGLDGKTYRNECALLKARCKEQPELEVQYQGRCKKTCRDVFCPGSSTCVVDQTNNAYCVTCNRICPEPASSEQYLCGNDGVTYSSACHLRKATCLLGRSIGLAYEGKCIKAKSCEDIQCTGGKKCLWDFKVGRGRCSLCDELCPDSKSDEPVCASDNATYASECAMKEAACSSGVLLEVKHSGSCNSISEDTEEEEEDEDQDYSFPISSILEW
Sequence of Luciferin 4-monooxygenase (Photinus pyralis) (P08659 whole entry, looked up): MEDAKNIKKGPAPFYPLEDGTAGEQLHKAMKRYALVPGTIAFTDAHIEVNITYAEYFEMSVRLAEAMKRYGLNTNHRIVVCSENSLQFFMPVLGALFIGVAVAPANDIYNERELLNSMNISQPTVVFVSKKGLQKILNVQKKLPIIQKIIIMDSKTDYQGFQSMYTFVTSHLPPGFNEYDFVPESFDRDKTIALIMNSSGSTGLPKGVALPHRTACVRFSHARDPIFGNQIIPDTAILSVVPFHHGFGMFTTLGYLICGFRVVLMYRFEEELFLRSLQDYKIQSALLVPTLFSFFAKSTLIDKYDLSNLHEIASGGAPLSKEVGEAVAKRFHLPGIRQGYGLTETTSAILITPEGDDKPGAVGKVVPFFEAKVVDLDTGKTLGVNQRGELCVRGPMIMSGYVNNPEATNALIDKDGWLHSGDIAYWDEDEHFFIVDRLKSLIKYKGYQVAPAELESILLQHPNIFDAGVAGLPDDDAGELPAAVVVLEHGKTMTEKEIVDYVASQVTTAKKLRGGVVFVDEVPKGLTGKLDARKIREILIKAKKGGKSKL
Sequence of Fibroblast growth factor 2 (Homo sapiens) (P09038 whole entry, looked up): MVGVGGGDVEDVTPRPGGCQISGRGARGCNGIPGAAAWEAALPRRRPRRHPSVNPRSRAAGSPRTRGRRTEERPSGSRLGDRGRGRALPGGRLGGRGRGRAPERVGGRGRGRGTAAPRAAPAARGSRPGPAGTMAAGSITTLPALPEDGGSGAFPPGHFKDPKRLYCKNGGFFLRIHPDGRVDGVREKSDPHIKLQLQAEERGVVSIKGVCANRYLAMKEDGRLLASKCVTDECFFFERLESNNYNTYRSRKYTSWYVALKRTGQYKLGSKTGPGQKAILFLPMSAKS
Sequence of Focal adhesion kinase 1 (Homo sapiens) (Q05397 whole entry, looked up): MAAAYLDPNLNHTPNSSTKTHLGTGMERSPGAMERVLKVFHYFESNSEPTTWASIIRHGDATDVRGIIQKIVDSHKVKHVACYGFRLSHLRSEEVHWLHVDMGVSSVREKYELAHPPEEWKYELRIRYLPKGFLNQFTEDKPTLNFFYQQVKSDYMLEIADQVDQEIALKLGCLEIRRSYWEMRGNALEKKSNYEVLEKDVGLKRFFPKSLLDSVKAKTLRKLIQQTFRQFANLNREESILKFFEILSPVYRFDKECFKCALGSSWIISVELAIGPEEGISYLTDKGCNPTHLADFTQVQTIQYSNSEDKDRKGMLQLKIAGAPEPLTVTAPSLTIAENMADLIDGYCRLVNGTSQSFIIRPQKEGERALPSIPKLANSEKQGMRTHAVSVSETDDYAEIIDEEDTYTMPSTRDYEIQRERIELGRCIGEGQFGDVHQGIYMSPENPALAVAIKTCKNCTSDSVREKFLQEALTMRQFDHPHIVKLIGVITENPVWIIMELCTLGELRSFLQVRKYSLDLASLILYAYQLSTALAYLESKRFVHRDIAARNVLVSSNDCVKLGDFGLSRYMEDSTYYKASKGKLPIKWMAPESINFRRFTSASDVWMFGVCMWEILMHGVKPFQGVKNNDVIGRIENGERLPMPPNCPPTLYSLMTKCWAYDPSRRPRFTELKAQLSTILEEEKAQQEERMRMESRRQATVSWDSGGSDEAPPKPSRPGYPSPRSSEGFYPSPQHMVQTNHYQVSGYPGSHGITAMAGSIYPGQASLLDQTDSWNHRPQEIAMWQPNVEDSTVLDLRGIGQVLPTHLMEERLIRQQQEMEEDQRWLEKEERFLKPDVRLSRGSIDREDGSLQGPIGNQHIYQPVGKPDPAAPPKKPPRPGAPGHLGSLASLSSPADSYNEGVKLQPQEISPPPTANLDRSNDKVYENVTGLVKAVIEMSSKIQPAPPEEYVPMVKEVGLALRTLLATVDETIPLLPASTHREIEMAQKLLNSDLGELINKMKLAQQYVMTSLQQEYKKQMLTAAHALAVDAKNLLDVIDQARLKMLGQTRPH

As for `OCCCC1=CC(C2CC2)N(Cc2cccc(OC(F)(F)F)c2)CC1` (stereo not given), the composite z-score in [1] is -0.103; in [2] it was -0.208; in [3], 0.227; in [4], -2.53; in assay [5], -0.306; in assay [6] it was -0.338. Further, the composite z-score is 0.32 in the assay with Lefty1; -0.0444 in assay [8]; -0.416 in [10]; -0.753 in assay [15]; -0.213 in [16]; -0.176 with Torsin-1A (Homo sapiens) [17]. In addition, the composite z-score in the assay with Torsin-1A (Homo sapiens) [18] is -0.773; in [19], 1. For the same compound, the z-score in assay [7] is 0.00271; in assay [9], 0.382 (inactive); in [11], -0.28 (inactive); in assay [12], 0.129 (inactive); in [13], 0.0882 (inactive); in assay [14] it was 0.0103 (inactive).
For the compound `CO[C@H]1O[C@H](CO)[C@@H](OC(=O)Nc2ccc(Br)cc2)[C@@H]2OC(=O)[C@H](Cc3cccc(Br)c3)C/C=C/C[C@@H](Cc3cccc(Br)c3)C(=O)O[C@@H]12`, the composite z-score is 0.144 in assay [1]; -0.122 in [2]; 0.2 in assay [3]; -0.538 in assay [4]; 0.585 in assay [5]; 0.268 in assay [6]. Further, the composite z-score was 0.647 in the assay with Lefty1; 0.616 in assay [8]; -0.149 in assay [10]; -0.174 in assay [15]; 0.0387 in assay [16]; -0.541 in the assay with Torsin-1A (Homo sapiens) [17]. For the same compound, the composite z-score with Torsin-1A (Homo sapiens) [18] was 0.384; in assay [19] it was 1.58. Moreover, the z-score in assay [7] is 1.37; in assay [9], 0.671 (inactive); in assay [11], -5.6 (inactive); in assay [12], -2.06 (inactive); in [13] it was -0.878 (inactive); in assay [14], 0.243 (inactive).
On to `CO[C@H]1O[C@H](CO)[C@@H](OC(=O)Nc2ccccc2)[C@@H]2OC(=O)[C@@H](Cc3ccc4ccccc4c3)C/C=C/C[C@H](Cc3ccc4ccccc4c3)C(=O)O[C@@H]12`, for which the composite z-score was 0.79 in assay [1]; 1.2 in assay [2]; 1.12 in [3]; 0.768 in assay [4]; 0.935 in [5]; 0.477 in assay [6]. Also, the composite z-score is 0.698 in the assay with Lefty1; 0.807 in assay [8]; 0.49 in assay [10]; 0.31 in [15]; -0.0494 in assay [16]; 0.643 with Torsin-1A (Homo sapiens) [17]. Besides, the composite z-score in the assay with Torsin-1A (Homo sapiens) [18] turned out to be 1.87; in assay [19], 0.662. Further, the z-score in [7] was 0.461; in assay [9] it was -1.97 (inactive); in assay [11], -3.61 (inactive); in [12] it was -1.4 (inactive); in assay [13] it was 0.502 (inactive); in assay [14] it was -0.757 (inactive).
As for `CCCCN1CC=CC23O[C@@H]4/C=C\CCCOC(=O)C4[C@H]2C(=O)N(CCCO)[C@@H]3C1=O` (stereo not given in full), the composite z-score in [1] was 2.36; in [2] it was -0.43; in [3], -0.226; in assay [4], -1.73; in [5], -0.98; in assay [6] it was -0.251. In addition, the composite z-score is -0.0249 in the assay with Lefty1; -0.151 in assay [8]; -0.311 in assay [10]; -1.3 in [15]; -0.105 in assay [16]; -1.36 with Torsin-1A (Homo sapiens) [17]. Moreover, the composite z-score with Torsin-1A (Homo sapiens) [18] is -1.64; in assay [19], -0.0567. In addition, the z-score in assay [7] is 0.259; in assay [9] it was 0.633 (inactive); in assay [11], 0.275 (inactive); in assay [12], 0.0302 (inactive); in [13], -0.0778 (inactive); in [14], 0.241 (inactive).
For `N#Cc1ccc(C(O)C2C=CC3C(=O)N(c4ccccc4)C(=O)C3N2Nc2ccccc2F)cc1` (stereo not given), the composite z-score in assay [1] came to 2.59; in [2], 1.05; in assay [3] it was 0.152; in assay [4], 0.97; in assay [5], 0.269; in [6], 0.191. The composite z-score in the assay with Lefty1 was 0.284; in assay [8], 0.144; in [10], 0.286; in assay [15], 0.0289; in [16] it was -0.0986; in the assay with Torsin-1A (Homo sapiens) [17], -0.291. Moreover, the composite z-score with Torsin-1A (Homo sapiens) [18] is -0.301; in assay [19], -0.234. The z-score is 0.0535 in assay [7]; 1.79 (inactive) in assay [9]; -2.92 (inactive) in [11]; -0.826 (inactive) in assay [12]; -0.107 (inactive) in [13]; -0.852 (inactive) in assay [14].
